Assay results from PubChem BioAssay (NCATS).
Several values for one entry are separate records, joined by “and”; a condition that tells them apart may be missing. Equal entries are not always repeated. Records with an inconclusive call do not appear. Activity calls are given as the source filed them. Unless noted, the call rests on the fitted dose curve; in most records, active means well fitted curve in the direction sought with a large enough effect; inconclusive means small, poorly fitted or top-dose-only effect, or another doubt; inactive means no such curve, though single readings can be large; an effect the other way counts as inactive or inconclusive.

What was measured:
[1] = qHTS Assay for Identification of Small Molecule Agonists for Thrombopoietin (TPO) Signaling Pathway (AID 917); further: on the % scale 0 is the no-effect control and ±100 the full control effect
Method in brief: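 Activators of TPO signaling were sought in murine Ba/F3 cells transfected with the human receptor, using a luciferase gene driven by the Glycoprotein IIb promoter; 24-hr compound exposure at 37 C alongside 26 pM TPO, in IL-3-free medium.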

[2] = target: Muscarinic acetylcholine receptor M1 (Rattus norvegicus) (UniProt P08482); assay: qHTS Assay for Antagonists of Acetylcholine Muscarinic M1 Receptor: Measurement of IP-One Response (AID 944); further: nearly all actives have a fitted effect of over 75% in size; further: potency means the concentration at half of the fitted maximal effect
Muscarinic acetylcholine receptor M1 (Rattus norvegicus), sequence (P08482 whole entry, looked up): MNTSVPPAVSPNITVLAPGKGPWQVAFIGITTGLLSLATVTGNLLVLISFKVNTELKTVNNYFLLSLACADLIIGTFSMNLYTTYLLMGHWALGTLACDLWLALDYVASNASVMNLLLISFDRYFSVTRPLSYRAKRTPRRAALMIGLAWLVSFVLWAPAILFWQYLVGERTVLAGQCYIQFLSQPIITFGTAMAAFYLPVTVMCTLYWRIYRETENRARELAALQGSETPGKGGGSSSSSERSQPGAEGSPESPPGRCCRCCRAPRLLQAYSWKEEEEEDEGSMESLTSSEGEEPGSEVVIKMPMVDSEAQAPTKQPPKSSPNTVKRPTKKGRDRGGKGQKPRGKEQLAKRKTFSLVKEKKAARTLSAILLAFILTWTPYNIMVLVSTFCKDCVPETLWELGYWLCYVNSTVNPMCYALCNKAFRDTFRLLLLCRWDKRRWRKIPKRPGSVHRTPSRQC
Method in brief: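 CHO cells stably expressing rat M1, pretreated 10 min with compound, then stimulated 30 min with carbachol at EC80 (200 nM) in LiCl-containing buffer pH 7.4; IP1 accumulation read by HTRF competition (665/620 nm).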

[3] = target: Pyruvate kinase (Leishmania mexicana) (UniProt Q27686); assay: qHTS Validation Assay for Inhibitors of Leishmania Mexicana Pyruvate Kinase (AID 945);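 further: 0% = DMSO only neutral control wells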
Pyruvate kinase (Leishmania mexicana), sequence (Q27686 2-499 E452W): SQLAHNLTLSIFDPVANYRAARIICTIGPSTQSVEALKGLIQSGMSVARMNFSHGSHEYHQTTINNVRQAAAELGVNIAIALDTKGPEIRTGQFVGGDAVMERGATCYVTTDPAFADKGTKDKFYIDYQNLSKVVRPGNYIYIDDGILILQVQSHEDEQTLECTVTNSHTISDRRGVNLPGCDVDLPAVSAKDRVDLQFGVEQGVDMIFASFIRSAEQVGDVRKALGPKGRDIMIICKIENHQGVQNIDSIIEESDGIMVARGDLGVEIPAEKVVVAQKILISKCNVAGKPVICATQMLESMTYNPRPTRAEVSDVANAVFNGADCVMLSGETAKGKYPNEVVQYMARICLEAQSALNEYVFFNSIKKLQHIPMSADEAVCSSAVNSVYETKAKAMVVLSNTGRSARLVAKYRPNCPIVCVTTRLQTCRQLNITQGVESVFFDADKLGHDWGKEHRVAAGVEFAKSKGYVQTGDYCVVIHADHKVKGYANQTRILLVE
Method in brief: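 Mutant LmPYK (E451W), 0.2 nM, plus 0.5 mM PEP and 0.1 mM ADP in 50 mM imidazole pH 7.2 containing 0.01% Tween 20 and 0.05% BSA. Incubated 1 h at room temperature; luminescence via PKLight, normalized to DMSO.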

[4] = target: Pyruvate kinase PKM (Homo sapiens) (UniProt P14618); assay: qHTS Assay for Activators of Human Muscle Pyruvate Kinase (AID 954; active means well fitted curve in the direction sought with a large enough effect, not every such curve was filed as active;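 further: 0% = uninhibited enzyme and -100% = no enzyme or full thiadiazolimine inhibition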)
Pyruvate kinase PKM (Homo sapiens), sequence (P14618 whole entry, looked up): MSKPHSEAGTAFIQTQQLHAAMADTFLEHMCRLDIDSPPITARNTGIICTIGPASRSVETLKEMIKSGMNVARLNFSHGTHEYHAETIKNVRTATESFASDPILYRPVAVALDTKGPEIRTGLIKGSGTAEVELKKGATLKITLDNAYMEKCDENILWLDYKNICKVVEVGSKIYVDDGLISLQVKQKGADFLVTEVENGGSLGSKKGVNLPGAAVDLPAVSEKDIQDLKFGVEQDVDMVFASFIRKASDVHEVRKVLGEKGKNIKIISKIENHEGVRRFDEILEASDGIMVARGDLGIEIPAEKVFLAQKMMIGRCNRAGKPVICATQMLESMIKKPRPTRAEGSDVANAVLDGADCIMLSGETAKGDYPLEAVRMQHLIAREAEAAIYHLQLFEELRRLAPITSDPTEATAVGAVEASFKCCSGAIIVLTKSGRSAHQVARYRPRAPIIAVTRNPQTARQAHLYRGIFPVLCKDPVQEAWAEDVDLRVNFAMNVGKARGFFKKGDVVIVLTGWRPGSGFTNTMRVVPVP
Method in brief: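 Enzyme was run at intermediate activity so both inhibitors and activators could be detected. ATP formed from ADP and PEP by 0.1 nM human PKM2 during a 1 h room-temperature incubation was quantified by coupled luciferase luminescence.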

[5] = target: Alpha-galactosidase (Coffea arabica) (UniProt Q42656); assay: Counterscreen for Glucocerebrosidase Inhibitors: qHTS Assay for Coffee Bean alpha-Galactosidase at pH 4.5 (AID 957);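 further: series mostly up to about 77 µM; plate controls were enzyme alone for no effect and no enzyme for full effect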
Alpha-galactosidase (Coffea arabica), sequence (Q42656 whole entry, looked up): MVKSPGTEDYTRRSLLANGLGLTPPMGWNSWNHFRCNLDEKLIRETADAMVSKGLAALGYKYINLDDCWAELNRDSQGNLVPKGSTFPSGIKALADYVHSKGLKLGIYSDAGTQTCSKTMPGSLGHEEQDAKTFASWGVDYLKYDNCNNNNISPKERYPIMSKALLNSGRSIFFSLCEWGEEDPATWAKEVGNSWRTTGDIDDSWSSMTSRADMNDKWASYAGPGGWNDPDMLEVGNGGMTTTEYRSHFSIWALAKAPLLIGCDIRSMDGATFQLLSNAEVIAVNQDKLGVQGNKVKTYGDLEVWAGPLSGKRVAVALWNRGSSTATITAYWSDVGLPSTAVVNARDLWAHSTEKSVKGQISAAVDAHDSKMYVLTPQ
Method in brief: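 Coffee bean enzyme (2 nM) with 80 uM 4-methylumbelliferyl alpha-D-galactopyranoside in 50 mM citric acid, 0.005% Tween-20, pH 4.5, 20 min at room temperature; compounds 0.7 nM–77 uM. Stopped at pH 10, fluorescence 365/440 nm; AC50 from Hill fits.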

[6] = Confirmation and Secondary Assay for Modulators of Hemoglobin Beta Chain Splicing at IVS2 705 locus (AID 930);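 further: HeLa cells stably expressing the EGFP-705 splicing reporter; GFP fluorescence per well restored by corrected splicing of the IVS2-705 intron in EGFP; series mostly up to about 46 µM; % of control where 0% means no effect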
Method in brief: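 Stable HeLa line with EGFP disrupted by mutant beta-globin intron 2 (705). Overnight attachment, then 2 days of compound at 37C, 5% CO2. Signal: peak GFP intensity summed over objects 5-250 µm.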

[7] = Cell Viability - LYMP2-001 (AID 921); further: nearly all actives have a fitted effect of over 70% in size; further: potency means the concentration at half of the fitted maximal effect
Method in brief: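 CellTiter-Glo luminescence (intracellular ATP) after 24 hr compound exposure at 37 C, 2500 lymphoblastoid cells/well in complete medium. AC50 fitted with standard Hill equation; tetraoctylammonium bromide positive control.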

[8] = MultiTox-Fluor Cytotoxicity Assay - LYMP1-001 - Dead Cells (AID 946); further: potency means the concentration at half of the fitted maximal effect
Method in brief: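 In this qHTS, 15 uM tetraoctylammonium bromide defined 100% and DMSO defined basal activity. Lymphoblastoid cells (LYMP1-001, 2500 per well) received compound for 16 hr at 37 C before a fluorogenic dead-cell substrate readout at 485/520 nm.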

[9] = MultiTox-Fluor Cytotoxicity Assay - LYMP1-002 - Live Cells (AID 955);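 further: cells exposed to compound for 16 hours; on the % scale 0 is the no-effect control and ±100 the full control effect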
Method in brief: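 Human lymphoblastoid LYMP1-002 cells, 2500/well, treated 16 h at 37 C in complete medium. Live-cell protease activity via GF-AFC fluorescence (Ex/Em 405/510) after 60 min reagent incubation; AC50 from Hill fits.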

[10] = MultiTox-Fluor Cytotoxicity Assay - LYMP1-002 - Dead Cells (AID 960); further: nearly all actives have a fitted effect of over 60% in size; further: potency means the concentration at half of the fitted maximal effect
Method in brief: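 Human lymphoblastoid LYMP1-002 cells, 2500/well, treated 16 h at 37 C; dead-cell protease cleavage of bis-AAF-R110 read by fluorescence (485/520); normalized to DMSO and 15 uM tetraoctylammonium bromide; AC50 from Hill fit.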

[11] = Cell Viability - LYMP1-003 - Assay at 40 hr (AID 964); further: nearly all actives have a fitted effect of over 60% in size; further: potency means the concentration at half of the fitted maximal effect
Method in brief: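 LYMP1-003 human lymphoblastoid cells, 2500/well, preincubated 5 h at 37 C, then treated with compound for 40 h at 37 C. Intracellular ATP read by CellTiter-Glo luminescence after 30 min at room temperature; AC50 from Hill-equation fits.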

[12] = target: Muscarinic acetylcholine receptor M1 (Rattus norvegicus) (UniProt P08482); assay: qHTS Assay for Antagonists of Acetylcholine Muscarinic M1 Receptor: Kinetic Measurement of Intracellular Calcium Response (AID 943); further: nearly all actives have a fitted effect of over 75% in size; further: potency means the concentration at half of the fitted maximal effect
Method in brief: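 CHO cells expressing rat M1 receptor, Fluo-4 loaded, preincubated 10 min with compound, then stimulated with EC80 carbachol (100 nM final). Kinetic calcium fluorescence over 4 min; response taken as peak over basal signal.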

[13] = MultiTox-Fluor Cytotoxicity Assay - LYMP1-001 - Live Cells (AID 947);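 further: 0% = DMSO only and full inhibition = tetraoctylammonium bromide control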
[14] = Cell Viability - LYMP1-002 - Assay at 16 hr (AID 948);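 further: 0% = DMSO alone and full effect = 92 µM tetraoctylammonium bromide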
Method in brief: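 LYMP1-002 human lymphoblastoid cells, 2500/well; 5 hr 37 C; cpd 16 hr 37 C; CellTiter-Glo 30 min RT; luminescence (ATP). Concentration-response, Hill-fit AC50. Pos ctrl tetraoctylammonium bromide.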

[15] = MultiTox-Fluor Cytotoxicity Assay - LYMP1-003 - Dead Cells (AID 961);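 further: cells exposed to compound for 16 h at 37 °C; 0% = DMSO and 100% = tetraoctylammonium bromide; nearly all actives have a fitted effect of over 70% in size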
Method in brief: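 Acute toxicity is scored as increased dead-cell protease activity in human lymphoblastoid LYMP1-003 cells after 16 h compound exposure in complete culture medium. Activity is normalized to DMSO basal and 15 uM tetraoctylammonium bromide as full response.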

[16] = MultiTox-Fluor Cytotoxicity Assay - LYMP1-003 - Live Cells (AID 962);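 further: cells exposed to compound for 16 hours at 37 °C; 0% = DMSO only and full loss = 92 µM tetraoctylammonium bromide; cytotoxic hits lower the live-cell protease signal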
Method in brief: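 LYMP1-003 lymphoblastoid cells, 2500/well in complete medium, treated 16 h at 37 C; live-cell protease cleavage of GF-AFC read by fluorescence (Ex/Em 405/510) after 60 min reagent; AC50 from Hill fits of concentration-response.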

[17] = Cell Viability - LYMP1-003 - Assay at 24 hr (AID 963);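 further: plate controls were DMSO only for no effect and tetraoctylammonium bromide positive control for full effect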
Method in brief: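 Human lymphoblastoid LYMP1-003 cells, 2500/well, treated 24 h at 37 C in complete medium. Viability read as intracellular ATP by CellTiter-Glo luminescence after 30 min at room temperature; AC50 from Hill-equation fits of qHTS concentration-response.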

[18] = qHTS Assay for Identification of Small Molecule Antagonists for Thrombopoietin (TPO) Signaling Pathway (AID 918); settings: TPO-dependent cell signaling reporter, antagonist mode; further: potency means the concentration at half of the fitted maximal effect; nearly all actives have a fitted effect of over 60% in size
Method in brief: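 Murine Ba/F3 cells expressing human TPO receptor and a Glycoprotein IIb promoter-luciferase reporter, IL-3-starved overnight, treated with compound plus TPO at EC50 (26 pM final). After 24 h at 37 C, luminescence read to detect inhibitors.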

[19] = qHTS Assay for Identification of Small Molecule Agonists for Hypoxia Response Element Signaling Pathway (AID 914; active means well fitted activation curve with a large enough effect in the signal ratio, with a control signal flat, not every such curve was filed as active; the % refers to the signal ratio; further: % of control where 0% means no effect); settings: ME-180 (cervical carcinoma) HRE-bla reporter, beta-lactamase ratio, CoCl2, 17 h; hits give high values
Method in brief: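 Reporter activity (beta-lactamase, CCF4 460nm/530nm ratio) in HRE-bla ME-180 cells is recorded after 17 h compound exposure with EC50 CoCl2 at 37 degrees Celsius. AC50 values come from titration data.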

N[C@@H]1C[C@H]1c1ccccc1
inactive: outcome [1] | Potency [2] | outcome [3] | outcome [4] | outcome [5]

CC(C)=CCOc1c2occc2cc2ccc(=O)oc12
inactive: outcome [6]

Oc1cccc2cccnc12
active: Potency [7] 6.31 µM | Potency [8] 39.8 µM | Potency [10] 15.8 µM | Potency [11] 31.6 µM and 39.8 µM
inactive: outcome [6] | Potency [9]

Clc1cccc(N2CCNCC2)c1
inactive: outcome [1] | outcome [3] | outcome [4] | outcome [5]

O=c1[nH]c2ccccc2n1CCCN1CCC(n2c(=O)[nH]c3cc(Cl)ccc32)CC1
active: Potency [2] 14.1 µM
inactive: outcome [1] | outcome [6] | outcome [3] | outcome [4] | outcome [5]

NN=C(N)N
inactive: outcome [1] | outcome [6] | Potency [12] | Potency [2] | outcome [3] | outcome [4] | outcome [5]

Cc1cccc(C)c1NC1=NCCCS1
inactive: outcome [1] | outcome [6] | outcome [3] | outcome [4] | outcome [5]

CCOP(=S)(OCC)Oc1cc(C)nc(C(C)C)n1
inactive: Potency [7] | Potency [8] | outcome [13] | outcome [14] | Potency [9] | Potency [10] | Potency [15] | Potency [16] | outcome [17] | Potency [11]

CCC1(C2=NCCN2)Cc2ccccc2O1 (configuration not stated)
inactive: outcome [6]

CC(C)CC(N(C)C)C1(c2ccc(Cl)cc2)CCC1 (configuration not stated)
inactive: outcome [6]

N[C@@H](Cc1ccc(N(CCCl)CCCl)cc1)C(=O)O
inactive: outcome [13] | outcome [14] | Potency [9] | Potency [10] | Potency [15] | Potency [16] | outcome [17] | Potency [11]
active: Potency [7] 39.8 µM

NCC1(CC(=O)O)CCCCC1
inactive: outcome [1] | outcome [3] | outcome [4] | outcome [5]

Oc1ccc(Cl)cc1Cc1ccccc1
inactive: Potency [7] | Potency [8] | outcome [13] | outcome [14] | Potency [9] | Potency [10] | Potency [15] | Potency [16] | outcome [17] | Potency [11]

CC(=O)[C@H]1CC[C@H]2[C@@H]3CC[C@H]4C[C@H](O)CC[C@]4(C)[C@H]3C(=O)C[C@]12C
inactive: outcome [1] | outcome [3] | outcome [4] | outcome [5]

NCC(O)c1ccc(O)cc1 (configuration not stated)
inactive: Potency [7] | outcome [6] | Potency [8] | outcome [13] | outcome [14] | Potency [9] | Potency [10] | Potency [15] | Potency [16] | outcome [17] | Potency [11]

COc1ccc(Cc2nccc3cc(OC)c(OC)cc23)cc1OC
inactive: outcome [6] | outcome [5]
active: Potency [18] 12.6 µM

Cc1ccc(S(=O)(=O)N[C@@H](CCCCN)C(=O)CCl)cc1
inactive: outcome [1] | Potency [12] | outcome [3] | outcome [4] | outcome [5]

CCCN1CCC[C@@H]2Cc3[nH]ncc3C[C@H]21
inactive: outcome [1] | Potency [12] | Potency [2] | outcome [3] | outcome [4] | outcome [5]

CCCN1CCC[C@@H]2Cc3nc(N)ncc3C[C@H]21
inactive: outcome [1] | Potency [2] | outcome [3] | outcome [4] | outcome [5]

OCCOc1ccccc1
inactive: Potency [7] | Potency [8] | outcome [13] | outcome [14] | Potency [9] | Potency [10] | Potency [15] | Potency [16] | outcome [17] | Potency [11]

O=P1(NCCCl)OCCCN1CCCl (configuration not stated)
inactive: activation [19] -2.35%

c1ccc(C2CC2)c(OCC2=NCCN2)c1
active: Potency [2] 10 µM
inactive: activation [19] 8.99% | outcome [3] | outcome [4] | outcome [5]

Cc1ncc(CNC(=O)N(CCCl)N=O)c(N)n1
inactive: outcome [1] | outcome [6] | Potency [2] | outcome [3] | outcome [4] | outcome [5]

Fc1ccc(C(OCCN2CCN(CCCc3ccccc3)CC2)c2ccc(F)cc2)cc1
active: Potency [18] 10 µM | Potency [12] 1.58 µM | Potency [2] 7.94 µM
inactive: outcome [3] | outcome [4] | outcome [5]

NCC(CC(=O)O)c1ccc(Cl)cc1 (configuration not stated)
inactive: outcome [1] | outcome [6] | outcome [3] | outcome [4] | outcome [5]

Nc1ccncc1
inactive: outcome [1] | outcome [6] | Potency [12] | Potency [2] | outcome [3] | outcome [4] | outcome [5]

Oc1ccccc1-c1ccccc1
inactive: Potency [7] | Potency [8] | outcome [13] | outcome [14] | Potency [9] | Potency [10] | Potency [15] | Potency [16] | outcome [17] | Potency [11]

O=c1[nH]c2ccccc2n1C1CCN(CCCC(c2ccc(F)cc2)c2ccc(F)cc2)CC1
inactive: outcome [6] | outcome [3] | outcome [4] | outcome [5]
active: Potency [18] 10 µM

COc1ccccc1N1CCNCC1
inactive: outcome [1] | outcome [6] | Potency [12] | Potency [2] | outcome [3] | outcome [4] | outcome [5]

CCn1cc(C(=O)O)c(=O)c2ccc(C)nc21
inactive: outcome [1] | Potency [12] | Potency [2] | outcome [3] | outcome [4] | outcome [5]

CCCC(C)(COC(N)=O)COC(=O)NC(C)C (configuration not stated)
inactive: activation [19] -37.8% | outcome [1] | Potency [7] | outcome [6] | Potency [2] | outcome [3] | Potency [8] | outcome [14] | outcome [4] | Potency [9] | outcome [5] | Potency [10] | Potency [15] | Potency [16] | outcome [17] | Potency [11]
